From PubChem BioAssay AID504853 (Southern Research Specialized Biocontainment Screening …, 2011) come the findings set out here.

Potency and affinity values are given separately. Calls of active or inactive are those of the source. Where a call stands in place of a potency, no number is given. No rule for the calls is given here.

A short description of the assay: HepG2 cell cytotoxicity, dose response, cytotoxicity control, set 3 (AID 504853). The conditions noted are these: series mostly up to 50 µM.
With `Cc1[nH]c(=S)[nH]c(=O)c1C`, the result was inactive. The result for `CN1CCC(NC(=O)CSc2nc3ccccc3c(=O)[nH]2)CC1` reads “inactive”; that for `CN(C(=O)CSc1nc2ccccc2c(=O)[nH]1)C1CCCCC1`, “inactive”; that for `Cc1nc(SCC(=O)NC2CCCC2)[nH]c(=O)c1C`, “inactive”.

Regarding `CC(C)NC(=O)CSc1nc2ccccc2c(=O)[nH]1`, the compound was classed as inactive.

Take `COC(=O)C(C)Oc1ccc(Cc2ncc(C(F)(F)F)cc2Cl)cc1` (stereo unspecified): the call was inactive. With `O=C(CSc1nc2ccccc2c(=O)[nH]1)NC1CCCC1`, the call was inactive.

As for `Cc1ccc(NC(=O)CSc2nc3ccccc3c(=O)[nH]2)cc1Cl`, the compound was classed as inactive. The result for `COC(=O)c1ccc(CNc2c(N3CCCC3)c(=O)c2=O)cc1` reads “inactive”; that for `Cc1c[nH]c(=S)[nH]c1=O`, “inactive”. `Nc1cc(=O)[nH]c(SCC(=O)NC2CCCCC2)n1`: the compound was called inactive. The result for `Cc1nc(SCC(N)=O)[nH]c(=O)c1C` reads “inactive”. In the case of `O=c1[nH]c(SCc2ccccc2Cl)nc2c1CCCC2`, the call was inactive. On to `CCC(Sc1nc2c(c(=O)[nH]1)CCC2)C(=O)Nc1cccc(OC)c1` (stereo unspecified), for which the call was inactive. For `O=C(CSc1nc2ccccc2c(=O)[nH]1)N1CCOCC1` the value was “inactive”; for `CC(Sc1nc2ccccc2c(=O)[nH]1)C(=O)NC1CCCCC1` (stereo unspecified), “inactive”.

In the case of `CN(C)C(=O)CSc1nc2ccccc2c(=O)[nH]1`, the result was inactive. The result for `Cc1nc(SCC(=O)N(C)c2ccccc2)[nH]c(=O)c1C` reads “inactive”; that for `Cn1c(SCC(=O)NC2CCCCC2)nc2ccccc2c1=O`, “inactive”; that for `CCC(Sc1nc2ccccc2c(=O)[nH]1)C(=O)Nc1cccc(OC)c1` (stereo unspecified), “inactive”. In the case of `O=C(CSc1nc2c(c(=O)[nH]1)CCCC2)NC1CCCCC1`, the result was inactive.

Turning to `COC(=O)C(Nc1nc(SCC(=O)NC2CCCCC2)nc2ccccc12)c1ccccc1` (stereo unspecified), the compound was called inactive.

Take `CCSc1nc(C)c(C)c(=O)[nH]1`: the compound was classed as inactive. Consider `Cc1ccc(NC(=O)COC(=O)CCc2c[nH]c3ccccc23)cc1[N+](=O)[O-]`, for which the result was inactive. For `CC(C)CCNC(=O)CSc1nc2ccccc2c(=O)[nH]1` the value was “inactive”; for `Cc1cc(=O)[nH]c(SCC(=O)NC2CCCCC2)n1`, “inactive”.
